# According to PubChem BioAssay (NCI):
# The panel holds about 83,000 compounds, 20% with a hit somewhere; the sample as a whole holds those more often.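 Negative percent growth values reflect cell death: -40 means 40% of the cells present at the start died, and -100 means all died.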 The source made the active and inactive calls.
# Tested on: HOP-92 NSCLC
# Experiment: NCI-60 one-dose screen, 48 h (100 = growth as untreated, 0 = no growth, -100 = all killed)
# Conditions: 10 µM unless noted
# Procedure: Growth inhibition of the HOP-92 human Non-Small Cell Lung tumor cell line is measured as a screen for anti-cancer activity. Cells are grown in 96 well plates and exposed to the test compound for 48 hours. Compounds are tested at a single concentration, which is 10^-5 M for most compounds. The reported endpoint is percent growth (GI% or GIPRCNT), where numbers from 0 - 100% represent growth inhibition, and numbers from -100% - 0 represent cell death. For example, a value of 40 represents 60% growth inhibition. A value of 0 means no net growth occurred over the course of the experiment. A value of -40 indicates 40% of cells at the beginning of the experiment died by the end of the experiment. A value of -100 means all cells are dead at the end of the experiment.
# NCI-60 Human Tumor Cell Lines Screen was performed using the standard one-dose NCI protocol, which is described in more detail at https://dtp.cancer.gov/discovery_development/nci-60/default.htm.
# Compounds with GIPRCNT values below 10 were considered active. Activity score was based on GIPRCNT using the following formula: […]
# Score is 0 for GIPRCNT values of 100 or above, 50 for GIPRCNT values of 0, and 100 for GIPRCNT values of -100.
row,Structure (SMILES),growth
1,CC[C@H](C)[C@H](NC(=O)N[C@@H](C)c1ccccc1)C(=O)N(C)[C@H](C[C@@H](OC(C)=O)c1nc(C(=O)N[C@@H](Cc2ccccc2)C[C@H](C)C(=O)OC)cs1)C(C)C,73.1% (inactive)
2,C[C@]12CCc3sc(NCCc4ccccc4)nc3C1=CC[C@@H]1[C@@H]2CC[C@]2(C)C(=O)CC[C@@H]12,66.4% (inactive)
3,COC(=O)[C@@H](C[C@H](Cc1ccccc1)NC(=O)c1csc([C@@H](C[C@H](C(C)C)N(C)C(=O)[C@@H](NC(=O)[C@H]2CCCCN2C)C(C)C)OC(C)=O)n1)NC(=O)OCc1ccccc1,25.7% [9.5 µM] (inactive)
4,O=C(Nc1ccc(Cl)cc1)Nc1nccs1,38.6% (inactive)
5,CC12CCC3C(C=CC4=C(N)C(=O)CCC43C)C1CCC2=O (stereo not given),61.9% (inactive)
6,CC1=C(CCCOC(=O)CN)C2=C(C)C3(CC3)[C@@](C)(O)C(=O)C2=C1,70.5% (inactive)
7,COC1=CC(=O)O[C@@H](/C=C/c2ccc3c(c2)OCO3)C1,60.9% (inactive)
8,CC[C@H](NC(=O)[C@H]1CCCCN1C)C(=O)N(C)[C@H](C[C@@H](OC(C)=O)c1nc(C(=O)N[C@@H](Cc2ccccc2)C[C@H](C)C(=O)O)cs1)C(C)C,46% (inactive)
9,Fc1ccc(C2=CCNCC2)cc1,119% (inactive)
10,Cc1cc(-c2nc3cc(F)ccc3[se]2)cc(F)c1N,79.2% (inactive)
11,Clc1cccc(NCOOC2(OOCNc3cccc(Cl)c3)CCCCC2)c1,-46.3% (active)
12,CNC(=O)Oc1ccc(N(C)C)cc1C(C)C,100% (inactive)
13,CN1CCCCC1C(C)(O)c1ccccc1 (stereo not given),98.6% (inactive)
14,O=C1C=C2C(=CCOC2O)O1 (stereo not given),-22.2% (active)
15,C=C1[C@@H](C)[C@H]2[C@H](Cc3ccccc3)NC(=O)[C@]23[C@@H](O)/C=C/[C@@](C)(O)C(=O)[C@@H](C)C/C=C/[C@H]3[C@@H]1O,-9.38% (active)
16,COC(=O)[C@@H](C)C[C@H](Cc1ccccc1)NC(=O)c1cccc([C@@H](C[C@H](C(C)C)N(C)C(=O)[C@@H](NC(=O)[C@H]2CCCCN2C)C(C)C)OC(C)=O)n1,53.7% (inactive)
17,COc1cc(/C=C/[N+](=O)[O-])cc(OC)c1,28.9% (inactive)
18,CCCCCCCC(=O)OCC(=O)[C@]1(O)Cc2c(O)c3c(c(O)c2[C@@H](OC2CC(N)C(O)C(C)O2)C1)C(=O)c1c(OC)cccc1C3=O (stereo not given in full),-73.5% (active)
19,CC[C@H](C)[C@H](NC(=O)c1nccn1C)C(=O)N(C)[C@H](C[C@@H](OC(C)=O)c1nc(C(=O)N[C@@H](Cc2ccccc2)C[C@H](C)C(=O)OC)cs1)C(C)C,29.9% (inactive)
20,Cc1c2cc(Cl)c3ccccc3c2c[n+]2ccccc12,75.4% (inactive)

row,Structure (SMILES),growth
1,N#CC1(C#N)C(c2ccc(N(CCCl)CCCl)cc2)OC23CCCCC2C1(C#N)C(=N)O3 (stereo not given),88.5% (inactive)
2,CC1=C([Te]c2ccc(O)cc2)C(=O)c2ccccc2C1=O,-56.5% (active)
3,C1CCC2(CC1)OOCNCOO2,122% (inactive)
4,C#Cc1ccc2c(c1)C(c1ccccc1)=NCC(=O)N2C,72.2% (inactive)
5,Cc1ccccc1NC(=NCCCN1CC1)Nc1ccccc1C,77.2% (inactive)
6,COc1ccc(C2=CC(c3ccc(OC)c(OC)c3)c3c(c4ccccc4oc3=O)O2)cc1OC (stereo not given),-12.5% (active)
7,CN(C)CC(C(=O)Cc1ccccc1)c1ccccc1 (stereo not given),86.3% (inactive)
8,COC(=O)[C@@H](C)C[C@H](Cc1ccccc1)NC(=O)c1csc([C@@H](C[C@H](C(C)C)N(C)C(=O)[C@H](C)NC(=O)[C@H]2CCCCN2C)OC(C)=O)n1,40.4% (inactive)
9,COC(=O)[C@@H](C)C[C@H](Cc1ccccc1)NC(=O)c1csc([C@@H](C[C@H](C(C)C)N(C)C(=O)[C@@H](NC(=O)[C@H]2CCCN2C)C2CC2)OC(C)=O)n1,-6.22% (active)
10,CC[C@@H]1[C@@H](C)O[C@@](O)([C@@H](C)[C@H](O)[C@H](C)[C@H]2OC(=O)/C=C/C=C/[C@H](C)[C@@H]([C@@H](C)[C@@H](O)[C@H](C)[C@@]3(O)C[C@@H](O[C@H]4C[C@@H](O)[C@H](O)C(C)O4)[C@H](CC)[C@@H](C)O3)OC(=O)/C=C/C=C/[C@@H]2C)C[C@H]1O[C@@H]1C[C@@H](O)[C@H](O)C(C)O1 (stereo not given in full),-89.9% (active)
11,C[C@@H]1C[C@@]2(C)[C@@H](CC[C@@H]3[C@@H]2CC[C@]2(C)C(=O)CC[C@@H]32)CC1=O,71.7% (inactive)
12,COC(=O)[C@@H](C)C[C@H](Cc1ccccc1)NC(=O)c1nc([C@@H](C[C@H](C(C)C)N(C)C(=O)[C@@H](NC(=O)[C@H]2CCCCN2C)C(C)C)OC(C)=O)sc1C,3.74% (active)
13,CCCCNC(c1ccc(Cl)cc1)C(O)c1ccc(Cl)cc1 (stereo not given),-5.31% (active)
14,COC(=O)C1CCC(NC(=O)c2csc([C@@H](C[C@H](C(C)C)N(C)C(=O)[C@@H](NC(=O)[C@H]3CCCCN3C)C(C)C)OC(C)=O)n2)CC1 (stereo not given in full),32.2% (inactive)
15,O=C(c1ccccc1O)c1[nH]c(Cl)c(Cl)c1-n1c(C(=O)c2ccccc2O)cc(Cl)c1Cl,-37.6% (active)
16,Cn1cc(-c2csc(-c3cn(CCN4CCOCC4)c4ccc(F)cc34)n2)c2cccnc21,27.2% (inactive)
17,[Cl][Hg][c]1cc(Br)cc(Br)c1,11.2% (inactive)
18,O=C(CC1(O)C(=O)Nc2ccc(Cl)cc21)c1ccc(C(=O)NCC2CCC3(CC2)OOC2(CCCCC2)OO3)cc1 (stereo not given),-70.3% (active)
19,COc1cccc2c1c(C(=O)C(=O)Nc1cc(C)no1)cn2Cc1ccc(F)cc1,57.4% (inactive)
20,CCOC(=O)C(Cc1ccc(N(CCCl)CCCl)cc1)NC(=O)C(CC(C)C)NC(C)=O (stereo not given),24.6% (inactive)
